Source: PubChem BioAssay
IDE act: activators of human insulin-degrading enzyme in cells; activation, % at 5.96 µM; AID 493087; P14735; HEK cells, FAbeta-B cleavage, fluorescence polarization; 0% vehicle, 100% cell-free pure enzyme wells; 340,000 tested, 0.073% active;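 active = activation above the mean of all tested compounds plus 3 SD, set per screening campaign, cut at about 17% in these data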
M18AAP inhibitor: blocks P. falciparum M18 aspartyl aminopeptidase. recombinant PfM18AAP, H-Glu-NHMec fluorogenic cleavage. inhibition, % at 7.35 µM. 290,000 tested, 1.2% active;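 active = inhibition above the campaign mean inhibition over all tested compounds plus 3 SD, cut at about 28% in these data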;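 note: 0% = plate median of test compound wells and 100% = 2 mM ZnCl2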
ALR H2O2 inh: inhibitors of human sulfhydryl oxidase ALR; P55789; purified ALR, DTT oxidation, H2O2 HRP-luminol luminescence; inhibition, % (test concentration not listed); 290,000 tested, 3.8% active;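 active = mean replicate inhibition above about 79%, with every replicate also reaching it, limit read from the data; inconclusive = only one of the two criteria met; inactive = mean below limit and not every replicate reaching it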
CaV13 FRET inh: Disruptors of the CACNA1D IQ motif to Ca2+-dependent inactivation inhibitor domain association, primary screening, Förster resonance energy transfer in intact living … | inhibition, % at 12.3 µM | 340,000 tested, 0.098% active | AID 743397 | HEK cells, CFP/YFP FRET ICDI-IQ, plate reader, 10 min; percent FRET-ratio fall versus neutral wells;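 active = mean replicate inhibition of at least 30% and at least 1% of replicates passing that level; inconclusive = only one of the two criteria is met; inactive = neither criterion is met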;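 note: 0% = median of the neutral control wells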
PolyA inh: yeast polyadenylation inhibition | S. cerevisiae SKY197-pL101 polyadenylation reporter, beta-gal luminescence; efflux-impaired pdr1/pdr3 knockout yeast; score 100 = 6 SD above DMSO | activity score, % at 12 µM | 300,000 tested, 0.02% active;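 active = lowest replicate activity score at least 50, where 100 means six control SD above control mean; inconclusive = lowest score under 50 but half or more replicates reach 50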;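 note: yeast exposed to compound for 9 h at 30 °C; higher score means more reporter readthrough which indicates perturbed polyadenylation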
IDE cell inh: inhibits human insulin-degrading enzyme in HEK cells; FAbetaB cleavage, fluorescence polarization; P14735; 320,000 tested, 0.41% active; AID 434962; inhibition, % at 5.59 µM;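 active = percent inhibition above the average of all tested compounds plus 3 SD, set per screening campaign, cut at about 16% in these data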;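 note: IDE supplied by intact live HEK cells; FP after avidin binding of uncleaved biotin substrate so inhibition keeps polarization high; 0% = DMSO wells and 100% = 60 µM reference IDE inhibitor Ii1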
Active calls of the source: *; ? = inconclusive; . = no result shown. A selection: hits, their analogues and other compounds. The true share with any hit is near 4.1%.

SMILES | IDE act | M18AAP inhibitor | ALR H2O2 inh | CaV13 FRET inh | PolyA inh | IDE cell inh
Cn1c(NN)nc2sc3c(c2c1=O)CC(C)(C)OC3 | 4.5 | 21.4 | -11.5 | -5.9 | -20.6 | 1.0
CC(=O)Nc1ccc(S(=O)(=O)NC(C)c2ccncc2)cc1 (stereo unspecified) | 2.0 | . | -4.7 | -4.6 | . | -6.0
O=C(COC(=O)COc1ccc(Nc2ccccc2)cc1)NCc1ccco1 | 5.3 | 21.9 | 99.7* | . | -16.5 | -3.1
O=C(CCc1c[nH]c2ccccc12)N1CCN(c2ccc(O)cc2)CC1 | -5.1 | 30.6* | -8.1 | -4.9 | 0.8 | 9.3
CCN(CCNC(=O)CN(C)S(=O)(=O)c1cccc2nsnc12)c1ccccc1 | -2.1 | 19.1 | 98.4* | . | 10.3 | 0.2
CCN1CCCC1CNC(=O)CCc1nnc(CCC2CCCCC2)o1 (stereo unspecified) | 3.9 | 0.0 | 100.2* | -6.0 | -10.6 | -4.3
COc1ccc(OC)c(Nc2c3ccccc3nc3ccccc23)c1 | 1.0 | 6.0 | ? | -2.1 | -2.4 | 5.2
COCc1nc2c([nH]1)c(=O)n(C)c(=O)n2CC(C)C | 5.4 | . | -14.9 | -4.7 | . | -2.4
COc1cc(/C=N/NC(=O)CCC(=O)Nc2ccc(F)cc2)ccc1O | -2.3 | 4.4 | 38.3 | -21.5 | -17.5 | 2.4
Cc1nc(N)sc1C(=O)N/N=C/c1ccccc1[N+](=O)[O-] | . | 5.3 | -1.3 | 3.2 | 6.3 | -4.2
COc1ccc(N2CCN(C(=O)CCc3nnc4ccc(N5CCC(C)CC5)nn34)CC2)cc1 | 4.0 | 14.2 | 90.4* | -3.1 | 3.3 | -10.0
CCCC(=O)N(Cc1cc2cc(OC)ccc2[nH]c1=O)c1ccc(OC)cc1 | . | . | . | -4.6 | . | .
O=C(O)c1cccc(NC(=S)NC(=O)c2cccc(OCc3ccccc3)c2)c1 | -0.7 | 1.6 | 98.5* | -4.7 | 6.4 | -3.0
Cc1ccc(C)c(S(=O)(=O)N/N=C/c2ccc(F)cc2)c1 | 0.6 | -0.9 | 12.1 | -7.2 | 5.8 | 9.5
O=C(Nc1ccc(CN2CCOCC2)cc1)c1ccc(Cl)cc1 | -5.2 | 3.6 | -1.5 | -1.7 | -31.2 | -4.7
CCC(CO)Oc1cc(NCc2ccccc2)c2ncn(C(C)C)c2c1 (stereo unspecified) | 0.0 | . | 58.6 | -4.2 | . | 8.0
O=C(NCc1cccc(Br)c1)C1CC2Cn3c(nc4ccccc43)C2N1c1ccccc1 (stereo unspecified) | 0.2 | . | 77.1* | -11.2 | -5.5 | -0.5
NC(Cc1ccc(F)cc1)c1csc(NC(=O)NC(c2ccccc2)c2ccccc2)n1 (stereo unspecified) | . | . | . | -5.4 | . | .
CN1CCN(c2nc3ccccn3c(=O)c2/C=C(\C#N)S(=O)(=O)c2ccccc2)CC1 | -4.0 | 2.0 | . | 99.1* | 4.0 | 2.2
COc1ccc(N2CCN(S(=O)(=O)c3ccc4c(c3)CCCC4)CC2)c([N+](=O)[O-])c1 | 2.4 | -13.4 | -4.8 | -10.0 | -11.4 | 1.1
CCN(CCNC(=O)C1CCN(c2nnc(-n3cccc3)s2)CC1)c1ccccc1 | -1.5 | 5.1 | 73.4 | -5.3 | 9.5 | -1.1
CCNc1nc(NCC)nc(SCCOC(=O)COc2ccc(Cl)cc2Cl)n1 | -0.9 | -1.4 | . | -6.9 | 3.3 | -1.9
COc1cc(/C=C2\S/C(=N/S(=O)(=O)c3ccc(C)cc3)NC2=O)c([N+](=O)[O-])cc1OC | -3.8 | 17.0 | 20.9 | -9.9 | 10.9 | -2.2
C/C(=N\NC(=O)c1ccccc1Br)c1ccc(N2CCOCC2)cc1 | 1.5 | -5.4 | 12.7 | -5.9 | 1.3 | 0.8
CCC(=O)Nc1cccc(-c2cnc3ccccc3n2)c1 | 6.7 | -6.1 | 87.9* | -6.2 | 7.2 | 5.0
SMILES | IDE act | M18AAP inhibitor | ALR H2O2 inh | CaV13 FRET inh | PolyA inh | IDE cell inh
CCOC(=O)C1=CC[C@@H](c2cccc(Br)c2)N(S(=O)(=O)c2ccc(F)cc2)[C@H]1c1cccc(Cl)c1 | . | . | . | -4.2 | . | .
CC(=O)Nc1c(O)nc(SCC(=O)Nc2cccc(C)c2)[nH]c1=O | 1.0 | 9.5 | 98.1* | -9.1 | 1.4 | 0.7
COc1ccc(Oc2c(-c3ccc(O)cc3O)n[nH]c2C)cc1 | 0.2 | 3.1 | 89.6* | -4.0 | 1.1 | 0.1
Cc1ccc(-c2nc(CS(=O)(=O)CC(=O)NCCN3CCCC3)c(C)o2)cc1 | 1.6 | -4.2 | -2.0 | -2.5 | 11.2 | -1.8
Cc1ccc(NC(=O)C2C3C=CC4(CN(Cc5cccnc5)C(=O)C24)O3)cc1 (stereo unspecified) | 18.4* | -2.5 | . | -2.1 | -9.3 | 7.7
CCOC(=O)C1CCN(C(=O)CS(=O)Cc2nc(-c3ccc(C)cc3)oc2C)CC1 (stereo unspecified) | 2.5 | -4.5 | 99.7* | -6.2 | -5.8 | 3.2
COc1cccc(N2CCN(C(=O)c3cccc(NC4=NC5CS(=O)(=O)CC5S4)c3)CC2)c1 (stereo unspecified) | -0.4 | 3.8 | 99.8* | -7.7 | 3.0 | 2.9
